Outcome and AC50 data for four compounds are collected here from PubChem BioAssay AID2284363 (EPA ToxCast).

The AC50 is the concentration giving half of the maximal activity seen.

SMILES strings stand for the structures. Active and inactive are the calls of the source. The calls were made as follows: active = hit-call score of the fitted dose curve at least 0.9, where 1 is the maximum; inactive = score below 0.9.

In this test the target is Nuclear factor erythroid 2-related factor 2 (Homo sapiens) (UniProt Q16236). The test is described as follows: ERF_US_NR_hNFE2L2: Eurofins (ERF) Cell Based Nuclear Translocation LeadHunter Assay for human Transcription Factor Keap1-Nrf2 Agonism. The procedure: ERF_US_NR_hNFE2L2 is a cell-based, single-readout assay that uses extracted gene-proteins in a cell-line assay. Measurements were taken 6 hours after chemical dosing in a 384-well plate. See Keap1-Nrf2 Human Transcription Factor Cell Based Agonist Nuclear Translocation Assay, DiscoverX.ERF_US_NR_hNFE2L2 is an assay component calculated from the ERF_US_NR_hNFE2L2 assay. It is designed to measure protein fragment complementation using a type of binding reporter as detected by chemiluminescence with fluorimetry technology.Data from the assay component ERF_US_NR_hNFE2L2 was analyzed at the assay endpoint, ERF_US_NR_hNFE2L2, in the positive analysis fitting direction relative to DMSO as the negative control and baseline of activity. Using a type of binding reporter, gain-of-signal activity can be used to understand changes in binding as they relate to gene NFE2L2. To generalize the intended target to other relatable targets, this assay endpoint is annotated to the dna binding intended target family, where the subfamily is basic leucine zipper.
Nuclear factor erythroid 2-related factor 2 (Homo sapiens), sequence (Q16236 whole entry, looked up, the tested form may be a part): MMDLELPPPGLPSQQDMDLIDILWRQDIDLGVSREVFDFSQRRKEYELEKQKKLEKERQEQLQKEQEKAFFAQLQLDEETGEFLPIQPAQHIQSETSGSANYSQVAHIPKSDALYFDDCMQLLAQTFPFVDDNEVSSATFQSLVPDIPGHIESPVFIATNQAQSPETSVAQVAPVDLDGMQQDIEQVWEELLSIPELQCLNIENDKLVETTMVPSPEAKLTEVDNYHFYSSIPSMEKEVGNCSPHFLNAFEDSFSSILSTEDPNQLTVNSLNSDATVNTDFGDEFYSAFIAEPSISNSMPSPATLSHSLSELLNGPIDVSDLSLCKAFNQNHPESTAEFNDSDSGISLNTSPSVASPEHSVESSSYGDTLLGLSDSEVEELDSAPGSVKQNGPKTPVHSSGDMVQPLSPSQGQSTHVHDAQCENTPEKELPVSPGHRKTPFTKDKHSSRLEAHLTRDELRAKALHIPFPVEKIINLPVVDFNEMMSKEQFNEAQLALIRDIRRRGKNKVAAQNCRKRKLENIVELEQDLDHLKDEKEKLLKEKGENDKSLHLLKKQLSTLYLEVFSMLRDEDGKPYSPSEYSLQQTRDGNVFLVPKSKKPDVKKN
Cells were seeded in a total volume of 20 uL into white walled, 384-well microplates and incubated at 37C overnight prior to testing.For agonist determination, cells were incubated with sample to induce response. Intermediate dilution of sample stocks was performed to generate 5X sample in assay buffer. 5 uL of 5X sample was added to cells and incubated at room temperature for 6 hours. Final assay vehicle concentration was 1%. The results are expressed as a percent efficacy relative to the maximum response of the control ligand.
Take `O=C(O)C(F)(F)C(F)(F)C(F)(F)F`: the outcome was inactive.

On to `O=C(O)C(F)(F)C(F)(F)C(F)(F)C(F)(F)C(F)(F)C(F)(F)C(F)(F)C(F)(F)Cl`, for which the outcome was inactive.

As for `O=C(O)CCC(F)(F)C(F)(F)C(F)(F)C(F)(F)C(F)(F)F`, the result was inactive.

For the compound `OCCC(F)(F)C(F)(F)C(F)(F)C(F)(F)C(F)(F)C(F)(F)C(F)(F)C(F)(F)F`, the half-maximal activity concentration (AC50) is 1.94 µM (active).
